Results filed as inconclusive are left out. The source made the active and inactive calls. Unless noted, the call rests on the fitted dose curve.
Experiments:
[1] = Nuclear factor erythroid 2-related factor 2/antioxidant responsive element (Nrf2/ARE) small molecule agonists: qHTS cell viability counter screen in human keratinocytes (AID 1919968; active means well fitted curve in the direction sought with a large enough effect in the repeat runs; an effect the other way counts as inactive or inconclusive; further: nearly all actives have a fitted effect of over 55% in size)
Procedure, shortened: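 CellTiter-Fluor fluorescence, read 1 h after reagent, gave viability in the same wells as the ARE-luciferase assay. KeratinoSens cells (1,500/well) had 23 h compound exposure at 37 C/5% CO2 following 5 h plating.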

[2] = Nuclear factor erythroid 2-related factor 2/antioxidant responsive element (Nrf2/ARE) small molecule agonists: luciferase reporter gene qHTS assay in human keratinocytes (AID 1919969); further: nearly all actives have a fitted effect of over 35% in size
[3] = biological target: Gonadotropin-releasing hormone receptor (Homo sapiens) (UniProt P30968); experiment: Human gonadotropin-releasing hormone receptor (GnRHR) small molecule agonists, calcium flux assay in GnRHR-HEK293 cells (AID 1920063); further: nearly all actives have a fitted effect of over 35% in size
Procedure, shortened: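 Agonist mode: compounds at 15 concentrations, in triplicate, went onto calcium dye-loaded GnRHR-HEK293 cells. Intracellular calcium was then followed as 480/540 nm fluorescence at 1 s intervals over 3 min.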

[4] = biological target: KiSS-1 receptor (Homo sapiens) (UniProt Q969F8); experiment: Human kisspeptin (KISS1R) small molecule agonists, calcium flux assay in KISS1R-HEK293 cells (AID 1920064; active means well fitted curve in the direction sought with a large enough effect in the repeat runs; an effect the other way counts as inactive or inconclusive)
Procedure, shortened: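 Agonist mode: intracellular calcium rise tracked at 1 s intervals over 3 min (480/540 nm) immediately after compound addition to dye-loaded KISS1R-HEK293 stable cells. Each compound tested at 15 concentrations in triplicate.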

[5] = G protein-coupled receptor (GPCR) small molecule agonists, calcium flux assay: HEK293 wild type cell line counter screen (AID 1920065)
Procedure, shortened: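 Calcium flux counter screen: compound added in agonist mode at 15 concentrations in triplicate to dye-loaded parental HEK293 cells. Fluorescence (480/540) read kinetically for 3 min; ATP served as positive control.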

[6] = p53 small molecule agonists, cell-based qHTS assay with human liver microsomes (AID 1963577);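 further: p53 response element beta-lactamase reporter cells with liver microsomes plus NADPH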
Procedure, shortened: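 In this qHTS, p53 response-element beta-lactamase cells receive test compound together with a microsome/NADPH activating system (0.5 mg/mL final each) and are incubated 16 h at 37 C before LiveBLAzer fluorescence detection.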

[7] = p53 small molecule agonists, cell-based qHTS assay with rat liver microsomes (AID 1963578)
Procedure, shortened: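 Agonist mode in p53RE-bla reporter cells, with compounds co-incubated 16 h at 37 C alongside 0.5 mg/mL rat liver microsomes and 0.5 mg/mL NADPH (final), followed by a 2 h LiveBLAzer detection step.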

[8] = p53 small molecule agonists, cell-based qHTS assay with human liver microsomes: qHTS cell viability counter screen (AID 1963579); further: nearly all actives have a fitted effect of over 45% in size
Procedure, shortened: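 Metabolically activated exposure: compounds, human liver microsomes and NADPH (0.5 mg/mL final apiece) were added to p53RE-bla cells seeded 5 h earlier, left 16 h at 37 C, and then assessed for viability by CellTiter-Glo luminescence.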

[9] = p53 small molecule agonists, cell-based qHTS assay with rat liver microsomes: qHTS cell viability counter screen (AID 1963580); further: nearly all actives have a fitted effect of over 45% in size
Procedure, shortened: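 Cytotoxicity counter screen: intracellular ATP read by CellTiter-Glo luminescence in the p53 reporter wells. HCT-116 p53RE-bla cells were treated for 16 h at 37 C alongside rat liver microsomes and NADPH, each 0.5 mg/mL final.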

[10] = p53 small molecule agonists, cell-based qHTS assay: qHTS cell viability counter screen (AID 1963581); further: nearly all actives have a fitted effect of over 45% in size
Procedure, shortened: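 Counter screen read by CellTiter-Glo luminescence (ATP content, 30 min at room temperature), run in the same wells as the beta-lactamase reporter read. HCT-116 p53RE-bla cells saw compounds for 16 h at 37 C.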

[11] = p53 small molecule agonists, cell-based qHTS assay (AID 1963582; active means well fitted activation curve with a large enough effect in the signal ratio in the repeat runs, not every such curve was filed as active; the % refers to the signal ratio)
Procedure, shortened: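 Read-out is beta-lactamase FRET fluorescence after 2 h at room temperature with LiveBLAzer B/G substrate. p53 response element-bla cells were treated 16 h at 37 C with compounds in DMSO, added 5 h after seeding.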

[12] = biological target: 5-hydroxytryptamine receptor 2A (Homo sapiens) (UniProt P28223); experiment: 5-hydroxytryptamine receptor 2A (HTR2A) small molecule antagonists, cell-based qHTS assay (AID 1963586); further: nearly all actives have a fitted effect of over 45% in size
Procedure, shortened: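 CHO cells stably expressing human HTR2A were plated for 18 h at 37 C, then loaded with calcium dye for 1 h. Compounds were preincubated 5 min at room temperature before DOI (4 nM solution) was added. Kinetic fluorescence was read for 3 min.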

[13] = biological target: 5-hydroxytryptamine receptor 2A (Homo sapiens) (UniProt P28223); experiment: 5-hydroxytryptamine receptor 2A (HTR2A) small molecule agonists, cell-based qHTS assay (AID 1963587); further: nearly all actives have a fitted effect of over 30% in size
Procedure, shortened: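 Kinetic calcium-flux fluorescence (2 min, 1 sec intervals) after compound addition in agonist mode. HTR2A-CHO cells were cultured 18 h, then dye-loaded 1 h at 37 C.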

[14] = biological target: Muscarinic acetylcholine receptor M1 (Homo sapiens) (UniProt P11229); experiment: Cholinergic receptor muscarinic 1 (CHRM1) small molecule antagonists, cell-based qHTS assay (AID 1963588); further: nearly all actives have a fitted effect of over 40% in size
Procedure, shortened: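 Compounds were tested at 15 concentrations in three independent runs. Dye-loaded CHRM1-CHO cells were exposed 5 min at room temperature before stimulation by acetylcholine added at 50nM. Intracellular calcium was read kinetically on FDSS for 3 min.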

[15] = biological target: Muscarinic acetylcholine receptor M1 (Homo sapiens) (UniProt P11229); experiment: Cholinergic receptor muscarinic 1 (CHRM1) small molecule agonists, cell-based qHTS assay (AID 1963589); further: nearly all actives have a fitted effect of over 35% in size
Procedure, shortened: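 Agonist-mode calcium-flux screen: compounds at 15 concentrations, three independent runs, were pin-transferred onto dye-loaded human CHRM1-CHO cells. Fluorescence was then recorded kinetically every second over minutes.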

[16] = biological target: Beta-2 adrenergic receptor (Homo sapiens) (UniProt P07550); experiment: Adrenergic beta2 receptor (ADRB2) small molecule antagonists, cell-based qHTS assay (AID 1963592); further: series mostly up to about 92 µM; nearly all actives have a fitted effect of over 50% in size
Procedure, shortened: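 Assay format: CHO-ADRB2 cells, 18-20hr seeding at 37C/5% CO2, then compound plus 1nM isoproterenol agonist mix for 0.5hr RT. Homogeneous time-resolved fluorescence cAMP detection after 1hr, expressed as 665/615 nm ratio.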

[17] = biological target: D(2) dopamine receptor (Homo sapiens) (UniProt P14416); experiment: Dopamine D2 receptor (DRD2) small molecule agonists, cell-based qHTS assay (AID 1963594); further: nearly all actives have a fitted effect of over 35% in size
Procedure, shortened: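 cAMP accumulation in DRD2-HEK293 cells measured by HTRF after 1 h detection; compounds added 10 min before NKH477 (200nM […]) forskolin-analogue stimulation, 30 min at room temperature, with Ro20-1724 present at 0.1 mM final.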

[18] = biological target: D(2) dopamine receptor (Homo sapiens) (UniProt P14416); experiment: Dopamine D2 receptor (DRD2) small molecule antagonists, cell-based qHTS assay (AID 1963595; active means well fitted inhibition curve with a large enough effect in the signal ratio in the repeat runs, with a control signal flat; the % refers to the signal ratio)
Procedure, shortened: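 HEK293 cells stably expressing DRD2, preincubated with 0.1 mM Ro20-1724 and compounds 10 min, were stimulated with 200 nM NKH477 plus 12 nM quinpirole for 30 min at room temperature; cAMP measured by HTRF (665/620 nm).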

[19] = cAMP Responsive Elements (CRE) small molecule agonists, cell-based qHTS assay (AID 1963590)
Procedure, shortened: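 Agonist mode: compound added to CRE-bla HEK 293T cells (2,000/well, 18 h after plating) for 3 h at 37 C/5% CO2. Reporter activity detected via FRET beta-lactamase substrate, 2 h room-temperature loading.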

[20] = cAMP Responsive Elements (CRE) small molecule antagonists, cell-based qHTS assay (AID 1963591; active means well fitted inhibition curve with a large enough effect in the signal ratio in the repeat runs, not every such curve was filed as active; the % refers to the signal ratio)
Procedure, shortened: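 Antagonist mode: compounds are added alongside the adenylyl cyclase activator NKH477 (0.25 uM final) to CRE-bla HEK293T cells for 3 h. LiveBLAzer FRET substrate, 2 h at room temperature, reports bla expression.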

Measured: Potency

5-hydroxytryptamine receptor 2A (Homo sapiens), sequence (P28223 whole entry, looked up): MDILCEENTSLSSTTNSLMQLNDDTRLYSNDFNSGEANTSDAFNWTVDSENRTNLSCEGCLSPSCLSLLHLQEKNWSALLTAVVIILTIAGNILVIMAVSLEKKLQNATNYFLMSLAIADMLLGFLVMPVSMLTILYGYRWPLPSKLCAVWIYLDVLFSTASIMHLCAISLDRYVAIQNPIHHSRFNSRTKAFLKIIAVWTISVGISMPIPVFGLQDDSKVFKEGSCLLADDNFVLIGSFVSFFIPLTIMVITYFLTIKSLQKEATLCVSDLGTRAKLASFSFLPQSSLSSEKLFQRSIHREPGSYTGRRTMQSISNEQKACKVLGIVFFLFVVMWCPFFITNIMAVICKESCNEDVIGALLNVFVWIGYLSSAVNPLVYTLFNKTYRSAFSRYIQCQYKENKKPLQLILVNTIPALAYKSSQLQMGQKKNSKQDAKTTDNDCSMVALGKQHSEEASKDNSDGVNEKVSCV
D(2) dopamine receptor (Homo sapiens), sequence (P14416 whole entry, looked up): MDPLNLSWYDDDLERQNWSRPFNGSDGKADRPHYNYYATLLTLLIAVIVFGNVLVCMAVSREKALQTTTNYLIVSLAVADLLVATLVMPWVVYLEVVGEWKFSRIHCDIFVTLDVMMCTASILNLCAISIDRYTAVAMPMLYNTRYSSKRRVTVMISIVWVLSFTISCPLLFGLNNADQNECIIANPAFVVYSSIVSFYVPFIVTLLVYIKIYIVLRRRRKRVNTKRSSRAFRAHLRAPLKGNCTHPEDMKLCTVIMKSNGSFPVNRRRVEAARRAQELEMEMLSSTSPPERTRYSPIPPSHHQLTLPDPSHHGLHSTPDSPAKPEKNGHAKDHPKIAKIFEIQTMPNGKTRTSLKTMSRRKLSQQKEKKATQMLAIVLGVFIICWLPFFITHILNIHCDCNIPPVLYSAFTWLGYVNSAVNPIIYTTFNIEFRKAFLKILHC
KiSS-1 receptor (Homo sapiens), sequence (Q969F8 whole entry, looked up): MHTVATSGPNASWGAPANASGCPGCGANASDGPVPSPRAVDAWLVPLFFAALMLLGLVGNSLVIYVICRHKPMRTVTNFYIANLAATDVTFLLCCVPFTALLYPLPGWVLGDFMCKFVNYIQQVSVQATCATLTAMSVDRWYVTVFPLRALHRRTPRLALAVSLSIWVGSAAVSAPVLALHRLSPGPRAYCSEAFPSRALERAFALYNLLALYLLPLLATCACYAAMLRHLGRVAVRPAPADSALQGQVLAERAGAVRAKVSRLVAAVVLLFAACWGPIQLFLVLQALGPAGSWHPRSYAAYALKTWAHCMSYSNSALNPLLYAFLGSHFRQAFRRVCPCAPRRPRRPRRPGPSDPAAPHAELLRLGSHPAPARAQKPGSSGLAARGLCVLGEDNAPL
Muscarinic acetylcholine receptor M1 (Homo sapiens), sequence (P11229 whole entry, looked up): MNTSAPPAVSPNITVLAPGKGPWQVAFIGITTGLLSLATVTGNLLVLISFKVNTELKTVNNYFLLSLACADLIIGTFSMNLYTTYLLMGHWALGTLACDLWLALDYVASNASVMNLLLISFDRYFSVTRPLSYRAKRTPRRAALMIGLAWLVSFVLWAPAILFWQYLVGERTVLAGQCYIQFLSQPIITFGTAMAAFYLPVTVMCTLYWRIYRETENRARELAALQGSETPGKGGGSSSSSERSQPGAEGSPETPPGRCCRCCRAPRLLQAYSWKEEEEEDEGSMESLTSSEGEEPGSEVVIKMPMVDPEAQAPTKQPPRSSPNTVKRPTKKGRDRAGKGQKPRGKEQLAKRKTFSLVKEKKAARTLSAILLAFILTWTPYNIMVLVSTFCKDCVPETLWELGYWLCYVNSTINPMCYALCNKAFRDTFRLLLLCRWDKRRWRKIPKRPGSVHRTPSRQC
Gonadotropin-releasing hormone receptor (Homo sapiens), sequence (P30968 whole entry, looked up): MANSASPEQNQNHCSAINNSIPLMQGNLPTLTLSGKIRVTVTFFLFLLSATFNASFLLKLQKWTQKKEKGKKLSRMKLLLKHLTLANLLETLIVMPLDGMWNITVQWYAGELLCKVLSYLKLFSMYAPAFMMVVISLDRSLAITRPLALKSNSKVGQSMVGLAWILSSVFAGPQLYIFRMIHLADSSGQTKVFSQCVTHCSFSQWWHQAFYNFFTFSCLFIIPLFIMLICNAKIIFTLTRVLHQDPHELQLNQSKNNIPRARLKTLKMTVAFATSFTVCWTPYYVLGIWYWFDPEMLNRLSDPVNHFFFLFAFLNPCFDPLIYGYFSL
Beta-2 adrenergic receptor (Homo sapiens), sequence (P07550 whole entry, looked up): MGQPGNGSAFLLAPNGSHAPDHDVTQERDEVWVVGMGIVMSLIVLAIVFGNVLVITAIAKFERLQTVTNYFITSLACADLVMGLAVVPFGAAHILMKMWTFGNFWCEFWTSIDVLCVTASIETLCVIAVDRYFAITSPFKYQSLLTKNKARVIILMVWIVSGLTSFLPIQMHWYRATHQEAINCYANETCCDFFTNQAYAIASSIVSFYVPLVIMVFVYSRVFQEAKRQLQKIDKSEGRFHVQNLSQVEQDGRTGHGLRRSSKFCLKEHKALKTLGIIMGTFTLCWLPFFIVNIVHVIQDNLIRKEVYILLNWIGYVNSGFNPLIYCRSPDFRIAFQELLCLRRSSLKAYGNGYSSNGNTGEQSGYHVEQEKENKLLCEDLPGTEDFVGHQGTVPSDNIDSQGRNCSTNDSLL

CCOC(=O)[C@H](CCc1ccccc1)N[C@@H](C)C(=O)N1Cc2cc(OC)c(OC)cc2C[C@H]1C(=O)O
not listed: [19] | [20]
inactive: all other assays above

O=C(O)c1ccc2cc(O)ccc2c1
not listed: [19] | [20]
inactive: all other assays above

CCCCS(=O)(=O)N[C@@H](Cc1ccc(OCCCCC2CCNCC2)cc1)C(=O)O
not listed: [15] | [17]
inactive: all other assays above

From PubChem BioAssay (Tox21)
